In the library only some 3.3% were active in any assay of this set; here they are far more common.
C2C12 statin: protects C2C12 myotubes from simvastatin toxicity; ATP luminescence, 48 h; scaled: DMSO 0, geranylgeraniol control 100; rescue of ATP level, % at 7.49 µM; hit rate 0.78% among 330,000; AID 602340;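 active = mean ATP rescue above about 67%, or every replicate alone reaching that limit, limit read from the data, passing the limit was not always enough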;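 note: myotubes were challenged with 10 µM simvastatin during compound exposure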
MITF act: activators of MITF-driven TRPM1 promoter activity in SK-MEL-5 cells; AID 588334; SK-MEL-5 TRPM1-promoter luciferase, 24 h; % of positive control, neutral wells = 0; activation, % at 12.5 µM; hit rate 0.75% among 300,000;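 active = mean activation of at least 80% with every replicate also reaching 80%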;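 note: 0% = neutral control wells and 100% = parthenolide positive control wells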
esBAF inh: blocks esBAF chromatin remodeling in mouse ES cells | hit rate 2% among 350,000 | AID 602393 | Bmi1-luciferase knock-in reporter, 24 h; 100% = twice the neutral-well signal | reporter increase, % at 12.5 µM; in the data active = activation above about 40%;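 note: 0% = median of the plate's neutral control wells and 100% = double that signal; a rise in the Bmi1 reporter signal indicates esBAF inhibition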
FXN GAA850 act: activators of GAA850 frataxin (FXN) promoter; HEK293 lucGAA850 FXN promoter luciferase reporter, 24 h; percent of 10 µM SAHA response; activation, % at 6 µM; hit rate 0.56% among 360,000;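 active = activation above the average of all compounds screened plus 3 SD, cutoff fixed separately per campaign, cut at about 7.5% in these data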;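 note: 0% = DMSO wells and 100% = 10 µM SAHA wells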
Wnt act: Wnt/beta-catenin pathway activation; Wnt/beta-catenin reporter cell assay, activator, plate reader; activation, % at 9.35 µM; hit rate 1.2% among 300,000; AID 743398; in the data active = activation above about 30%, passing the limit was not always enough;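 note: 0% = neutral control wells and 100% = positive control wells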
* = called active by the depositor.

`CN1C(=O)c2cc(NC(=O)c3cccs3)ccc2OC[C@H]2O[C@H](CC(=O)O)CC[C@H]21` gave C2C12 statin -1 and esBAF inh -2.
Screening COCC1CCN(C(=O)c2oc3c(F)cccc3c2C)C1 (configuration not stated) returned C2C12 statin 1, esBAF inh 12, FXN GAA850 act 3 and Wnt act 5.
CCCC#Cc1cnc2c(c1)C(=O)N([C@H](C)CO)C[C@H](C)[C@@H](CN(C)C)O2 was read as C2C12 statin -3 and esBAF inh -17.
CCOc1cccc(C2C(C(=O)c3ccco3)=C(O)C(=O)N2c2nnc(C)s2)c1 (configuration not stated) was read as C2C12 statin 2, MITF act 8, esBAF inh 12, FXN GAA850 act 1 and Wnt act 90*.
CCOC(=O)c1c(C)[nH]c(C)c1C(=O)COC(=O)c1cccc(C)c1O was read as C2C12 statin 0, MITF act 7, esBAF inh -4 and FXN GAA850 act -1.
`C[C@@H]1CN([C@H](C)CO)C(=O)c2cc(NC(=O)c3ccccc3)ccc2O[C@@H](C)CCCCO[C@@H]1CN(C)S(=O)(=O)c1ccc(Cl)cc1` gave esBAF inh 1.
For CC(C)NC(=O)Nc1ccc2c(c1)C(=O)N([C@H](C)CO)C[C@H](C)[C@H](CN(C)S(C)(=O)=O)OCCCC[C@H](C)O2 the results were esBAF inh 3.
Screening COc1ccccc1NC(=O)C(=O)Nc1ccccn1 returned C2C12 statin -17, MITF act 47, esBAF inh 35, FXN GAA850 act 1 and Wnt act 36*.
Cc1c(C(=O)NCc2cccnc2)sc2nc(-c3ccccc3)cn12 was read as C2C12 statin -14, esBAF inh 66*, FXN GAA850 act 5 and Wnt act 7.
Screening CC1(C)Cc2nc3sc4c(=O)[nH]cnc4c3cc2CS1 returned C2C12 statin 17, MITF act 42, esBAF inh 27 and FXN GAA850 act 0.
c1ccc(SCc2nc(-c3ccccn3)no2)cc1 was read as C2C12 statin 0, MITF act 83*, esBAF inh 26 and FXN GAA850 act 6.
COc1ccc(N=Cc2c(OC)ccc3ccccc23)cc1 was read as FXN GAA850 act 0 and Wnt act 1.
Cc1ccc(OS(=O)(=O)c2ccccc2)c(/C=N/N=C2\NC(=O)C(C)S2)c1 (configuration not stated) was read as C2C12 statin 134*, MITF act 5, esBAF inh 12 and FXN GAA850 act 1.
C=CCNC(=O)C1CC1(c1cccc(C)c1)c1cccc(C)c1 (configuration not stated) was read as FXN GAA850 act 1 and Wnt act 42*.
COc1ccc(CN2C[C@@H](O)COC[C@H]3O[C@H](CC(=O)NCCN4CCCC4)CC[C@@H]32)cc1 was read as C2C12 statin -4 and esBAF inh -5.
`CO[C@H]1CN(C)C(=O)c2ccc(NC(=O)c3cc(C)on3)cc2OC[C@@H](C)N(C)C[C@@H]1C` gave C2C12 statin 3 and esBAF inh 0.
For CC(C)(C)c1ccc(NC(=O)c2ccccc2)c([N+](=O)[O-])c1 the results were C2C12 statin -16, MITF act 60, esBAF inh 13, FXN GAA850 act 4 and Wnt act 75*.
For N#C/C(=N\Nc1ccc([N+](=O)[O-])cc1)C(=N)N1CCOCC1 the results were MITF act 53, FXN GAA850 act 3 and Wnt act 26.
Screening c1ccc(-n2nnc3ccccc32)nc1 returned C2C12 statin -6, MITF act 76, esBAF inh 61* and FXN GAA850 act 3.
For CC1(Cc2cccc(F)c2)C(=O)Nc2ccc(S(=O)(=O)NC3CCCCC3)cc21 (configuration not stated) the results were C2C12 statin 164*, esBAF inh 2, FXN GAA850 act 6 and Wnt act -3.
`COCC#Cc1ccc2c(c1)O[C@H](CN(C)S(C)(=O)=O)[C@@H](C)CN([C@@H](C)CO)S2(=O)=O` gave C2C12 statin 2 and esBAF inh 5.
For O=C(Nc1ccc2c(c1)OCCO2)c1cccc2nc3ccccc3nc12 the results were C2C12 statin 74*, MITF act -72, esBAF inh -9 and FXN GAA850 act 0.
For COc1ccc(S(=O)(=O)n2ccc(-c3cnc(-c4ccccc4)s3)n2)cc1 the results were C2C12 statin 16, MITF act 59, esBAF inh 21, FXN GAA850 act 2 and Wnt act 41*.
CCC(=O)NC(=S)Nc1ccc(NC(=O)c2ccc(Br)o2)cc1 was read as C2C12 statin -18, MITF act 5, esBAF inh 69*, FXN GAA850 act 3 and Wnt act -3.
`O=C(NCC[C@@H]1CC[C@@H](NC(=O)c2cnccn2)[C@H](CO)O1)Nc1ccc(Cl)cc1` gave C2C12 statin 1 and esBAF inh 7.
For CCOC(=O)c1cnc2cc(-c3ccc(Cl)cc3)nn2c1N the results were C2C12 statin -15, MITF act 149*, esBAF inh 67*, FXN GAA850 act 3 and Wnt act 21.
Screening Cc1cccc(NC(=O)/C(C#N)=C/c2ccc[nH]2)c1C returned C2C12 statin -4, MITF act 13, esBAF inh 49*, FXN GAA850 act 3 and Wnt act 7.
For C/C=C/c1cnc2c(c1)C(=O)N([C@H](C)CO)C[C@H](C)[C@H](CN(C)C(=O)NC1CCCC1)O2 the results were C2C12 statin 5 and esBAF inh 1.
`Cc1cccc(C)c1NC(=O)CNC(=O)c1ccc(S(=O)(=O)NCc2ccco2)cc1` gave C2C12 statin 4, MITF act -9, esBAF inh -5, FXN GAA850 act -3 and Wnt act 2.
CC(C)c1cn(CC[C@@H]2CC[C@H](NC(=O)c3cccc(F)c3)[C@@H](CO)O2)nn1 was read as C2C12 statin 17 and esBAF inh 0.
Screening O=C(NCC(c1ccc(F)cc1)N1CCOCC1)c1c(F)cccc1F (configuration not stated) returned C2C12 statin 7, MITF act 3, esBAF inh 3, FXN GAA850 act 3 and Wnt act 39*.
O=C(O)C[C@@H]1C[C@H]2c3cc(NC(=O)NC4CCCC4)ccc3O[C@H]2[C@@H](CO)O1 was read as C2C12 statin 0 and esBAF inh 4.
COc1cc2c(cc1NC(=O)c1ccc3c(c1)OCO3)oc1ccccc12 was read as C2C12 statin -8, MITF act 66, esBAF inh 47*, FXN GAA850 act 2 and Wnt act 22.
Screening C(=N\Nc1nncc2ccccc12)/c1ccccc1 returned C2C12 statin -7, MITF act 39, esBAF inh 38, FXN GAA850 act 2 and Wnt act 38*.
`C(=NOCc1ccccc1)c1ccncc1` gave C2C12 statin 2, MITF act 57, esBAF inh 38, FXN GAA850 act 2 and Wnt act 8.
Screening COc1ccc(CN2C[C@H](O)COC[C@@H]3O[C@H](CC(=O)N4CCc5ccccc5C4)CC[C@H]32)cc1 returned C2C12 statin 30 and esBAF inh 11.

Bioassay records: PubChem, several laboratories
